According to ChEMBL document CHEMBL3988442, “University of Dundee, Small-Polar-MMV Screening Library” (2021):

Legend:
[1] = molecular target: T1, Aspartate--tRNA(Asp/Asn) ligase (Mycobacterium tuberculosis (strain ATCC 25618 / H37Rv)) (UniProt P9WFW3); assay: Assay for Asp RNA synthetase-1 from Mycobacterium tuberculosis; type: functional; design: scale not given: direction of the effect not stated beside the values; details: 30 µM; note: in the data most compounds retested in dose-response had high values
T1 sequence (whole entry): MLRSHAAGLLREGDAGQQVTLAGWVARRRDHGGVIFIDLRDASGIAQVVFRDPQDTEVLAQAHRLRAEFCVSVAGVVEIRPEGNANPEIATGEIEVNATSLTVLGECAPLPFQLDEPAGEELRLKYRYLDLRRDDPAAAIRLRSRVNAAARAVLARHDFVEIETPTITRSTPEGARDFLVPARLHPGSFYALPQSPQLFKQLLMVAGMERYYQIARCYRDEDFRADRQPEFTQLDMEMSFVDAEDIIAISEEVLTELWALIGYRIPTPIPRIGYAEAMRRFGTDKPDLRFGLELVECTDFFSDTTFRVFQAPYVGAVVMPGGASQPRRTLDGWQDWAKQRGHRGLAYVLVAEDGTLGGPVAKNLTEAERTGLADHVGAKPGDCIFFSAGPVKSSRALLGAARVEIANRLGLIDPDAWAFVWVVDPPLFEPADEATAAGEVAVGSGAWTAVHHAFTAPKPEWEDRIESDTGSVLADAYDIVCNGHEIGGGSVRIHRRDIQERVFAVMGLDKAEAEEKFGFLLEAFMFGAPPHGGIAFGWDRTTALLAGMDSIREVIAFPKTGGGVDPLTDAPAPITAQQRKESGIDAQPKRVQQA

[2] = molecular target: Shiga toxin 2 (Escherichia coli O157:H7) (UniProt P09385+P09386); assay: E. coli 0.157:H7 Shiga Toxin SOP - stx2 screening assay; type: functional; design: scale not given: direction of the effect not stated beside the values; details: 30 µM

Row | SMILES | Percent Effect [1] [%] | Percent Effect [2] [%]
1 | Cc1nc(C)n(CC2CCCN(CCC(=O)N3CCCCC3)C2)n1 (configuration not stated) | -1.61 | 13.6
2 | Cc1nc(C2CCCN(C(=O)c3cnn(C(C)(C)C)c3)C2)no1 (configuration not stated) | -4.47 | -34.6
3 | Cc1ccc(-c2nc(CN3CCc4nn(C)c(=O)cc4C3)no2)cc1 | 5.81 | -0.113
4 | OC(CN1CCN(Cc2ccc(F)cc2)CC1)C1CC1 (configuration not stated) | -7.53 | -3.92
5 | CC(CNC(=O)Nc1cn[nH]c1)N1CCOCC1 (configuration not stated) | 1.82 | 26.9
6 | O=C(NCc1ccccn1)Nc1cc(C(F)(F)F)c[nH]c1=O | 1.37 | -24.9
7 | NC(=O)c1nnn(-c2ccc(Br)cc2)n1 | 3.66 | -41.8
8 | O[C@H]1[C@H](n2cc(-c3cccnc3)nn2)c2ccccc2C12CCNCC2 | -2.48 | 7.64
9 | CCCNC(=O)C(C)NC(=O)CCc1ccccc1Br (configuration not stated) | 0.362 | -18.6
10 | CCCn1c(C)c(CC(=O)NC)c2c1CC(C)(C)CC2=O | -1.07 | -13.3
11 | Cc1cc(C)cc(C2(C(=O)N3CCCC(n4cncn4)C3)CC2)c1 (configuration not stated) | 0.962 | 26.6
12 | Cc1ccc(C(=O)N2CCN(C(=O)Nc3ccccn3)CC2)o1 | 4.09 | 10.3
13 | CN(Cc1nnc(C2CC2)n1C)C1CCN(Cc2ccon2)C1 (configuration not stated) | 12.3 | 14.2
14 | CNC(=O)COc1ccc(CNCc2ccc(F)cc2F)cc1 | 3.4 | -35.4
15 | CCOCCCC(=O)NCc1cn2cc(Br)ccc2n1 | 0.599 | -66
16 | CC(NC(=O)NCCCOC1CCCCC1)c1nncn1C (configuration not stated) | -3.32 | -6.91
17 | O=C1CC(c2ccccc2)C2(CCN(Cc3ccccn3)CC2)N1 (configuration not stated) | 2.57 | -17.4
18 | O=C(NCCCN1CCOCC1)c1ccn(-c2ccc3ccccn23)n1 | 3.71 | -18.9
19 | CCOc1ccnc(N2CCN(C(=O)c3cc(Cl)c[nH]3)CC2)n1 | -2.48 | 18.5
20 | Cc1noc(NC(=O)c2ccc(C)c(F)c2)n1 | -11.1 | -3.27
21 | CCC(CNC(=O)c1ccc(Br)o1)N1CCc2ccccc2C1 (configuration not stated) | 1.73 | 8.06
22 | CN(CCn1cccn1)S(=O)(=O)N1CCCC1c1ccco1 (configuration not stated) | 4.31 | 20.4
23 | CCCNC(=O)c1ccc(NC(=O)c2cccc(OCC)c2)cc1 | 2.98 | -85.2
24 | Cc1ccc(OCC(=O)NCC(C)C)nc1 | -3.37 | -28.9
25 | CCCC(=O)N1CCC2(CC1)CC(NC(C)=O)c1ccccc1O2 (configuration not stated) | -5.26 | -24.9
26 | CC(=O)N1CCCN(C(=O)NCc2ccccn2)CC1 | 3.93 | 16.9
